Reference: PubChem BioAssay (EPA / NIEHS)
Several values for one entry are separate records, joined by “and”; a condition that tells them apart may be missing. Equal entries are not always repeated. Results filed as inconclusive are left out. More than one record can exist for a structure, and the calls need not agree. Activity calls are given as the source filed them. The calls were made as follows, unless noted: active = hit-call score of the fitted dose curve at least 0.9, where 1 is the maximum; inactive = score below 0.9.

Legend:
[1] = CCTE_Harrill_HTTr_Viability_MCF7: CCTE's 6-hour Cell Viability Assessment for the High-Throughput Transcriptomics (HTTr) Platform, in MCF-7 cells cultured in DMEM + 10% fetal bovine serum, Harrill Lab (AID 2284010)
Summary of the method: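 Eight-point concentration series, six-hour exposure. Propidium iodide exclusion imaged to assess membrane integrity as a cytotoxicity readout; bidirectional fitting was done with DMSO as negative control and activity baseline.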

[2] = CCTE_Harrill_HTTr_Apoptosis_MCF7: CCTE's 6-hour Apoptosis Assessment for the High-Throughput Transcriptomics (HTTr) Platform, in MCF-7 cells cultured in DMEM + 10% fetal bovine serum, Harrill Lab (AID 2284011)
Summary of the method: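 High-content imaging of CellEvent Caspase 3/7 Green signal follows a six-hour exposure, with eight concentrations per chemical. MCF-7 cells grown in DMEM plus 10% fetal bovine serum; activity fitted in both directions against DMSO.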

[3] = CCTE_Harrill_HTTr_CellCount_MCF7: CCTE's Cell Proliferation Assessment for the High-Throughput Transcriptomics (HTTr) Platform, Harrill Lab (AID 2284012; active = hit-call score of the fitted dose curve at least 0.9, where 1 is the maximum;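 also: count of Hoechst-stained nuclei per well by high-content imaging in MCF-7 cells; cells exposed to compound for six hours; intended direction is loss of nuclei count meaning fewer cells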)
Summary of the method: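 For this full-screen endpoint, MCF-7 cultures received eight compound dilutions for six hours. Well nuclei counts from Hoechst imaging were analyzed relative to DMSO.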

[4] = CCTE_Shafer_MEA_acute_firing_rate_mean: CCTE's Neural Acute Assay for Mean Firing Rate, Shafer Lab (AID 2284009);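 also: analyzed for loss of signal so actives lower firing rate relative to DMSO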
Summary of the method: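 Spontaneous spiking of primary rat cortical networks, DIV 13/15, 37 C. Compound 0.03-40 uM, n ≥3 wells; 40 min baseline vs 40 min treated. Endpoint fitted in loss-of-signal direction against DMSO.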

[5] = CCTE_Shafer_MEA_acute_burst_number: CCTE's Neural Acute Assay for Single-Electrode Bursts, Shafer Lab (AID 2284013)
Summary of the method: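 Burst totals were derived with adaptive spike detection (8x rms threshold) on filtered signals from rat cortical cultures; change relative to pre-treatment baseline after 40-min compound exposure (0.03-40 uM) was fitted in the negative direction against DMSO.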

[6] = CCTE_Shafer_MEA_acute_per_burst_spike_number_mean: CCTE's Neural Acute Assay for Average Number of Spikes Per Burst, Shafer Lab (AID 2284015);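 also: hits are decreases in mean spikes per burst versus baseline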
Summary of the method: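 Read-out: percent change in mean spikes per burst, each well's post-exposure 40-min recording versus its own 40-min baseline. Rat cortical cultures, DIV 13 or 15, compounds 0.03-40 uM; DMSO is negative control, loss-of-signal fitting.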

[7] = CCTE_Shafer_MEA_acute_interburst_interval_mean: CCTE's Neural Acute Assay for Mean Interburst Interval, Shafer Lab (AID 2284016);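 also: percent change of mean interburst interval versus each well's own pre-dose baseline; curves fitted for decrease in interburst interval relative to DMSO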
Summary of the method: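 Rat cortical cultures, DIV 13/15; 20 min equilibration, 40 min baseline, compound 0.03-40 uM, 40 min re-recording, 37 C. Spikes detected at 8x rms noise (300-5000 Hz band-pass). Endpoint: % change in interburst interval, fitted in loss direction vs DMSO.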

[8] = CCTE_Shafer_MEA_acute_burst_percentage_mean: CCTE's Neural Acute Assay for Percentage of Spikes in a Burst, Shafer Lab (AID 2284017);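 as to AC50: curve fitted for loss of signal so potency reflects decreased burst percentage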
Summary of the method: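 Rat cortical cultures, DIV 13/15, 37 C. Spikes detected at 8x rms noise (300-5000 Hz band-pass). Burst spikes/total spikes averaged across electrodes per well; % change post- vs pre-treatment (40 min each), loss-of-signal fit vs DMSO.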

[9] = CCTE_Shafer_MEA_acute_burst_percentage_std: CCTE's Neural Acute Assay for Standard Deviation of Burst Percentage, Shafer Lab (AID 2284018);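 also: fitted in the negative direction so actives lower burst percentage SD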
Summary of the method: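 Primary rat cortical neurons on 16-electrode MEA wells were recorded 40 min at baseline (DIV 13 or 15), then 40 min after compound (0.03-40 uM), at 37 C. Well value is SD across electrodes of spikes-in-bursts/total spikes; endpoint is percent change, DMSO-referenced.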

[10] = CCTE_Shafer_MEA_acute_per_network_burst_spike_number_mean: CCTE's Neural Acute Assay for Average Number of Spikes in a Network Burst, Shafer Lab (AID 2284019);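 as to AC50: curve fitted for loss of signal so actives reduce spikes per network burst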
Summary of the method: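 Acute exposure of rat primary cortical networks (DIV 13/15) on MEAs; adaptive spike detection at 8x rms noise, 37 C. Percent change in spikes per network burst after 40 min with compound (0.03-40 uM), negative direction vs DMSO.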

[11] = CCTE_Shafer_MEA_acute_per_network_burst_spike_number_std: CCTE's Neural Acute Assay for Standard Deviation of Number of Spikes in a Network Burst, Shafer Lab (AID 2284020);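 also: fitted for decrease in spike-number SD versus DMSO so actives lower it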
Summary of the method: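 Acute MEA exposure, rat cortical neurons, 0.03-40 uM. Per-well % change versus own baseline; DMSO as negative control.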

[12] = CCTE_Shafer_MEA_acute_per_network_burst_electrodes_number_mean: CCTE's Neural Acute Assay for Mean Number of Electrodes in a Network Burst, Shafer Lab (AID 2284021);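 also: curves fitted for decreases only so hits reduce electrodes per burst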
Summary of the method: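 Percent change from baseline was computed as mean electrode count per network burst, comparing 40 min recordings before and during compound (0.03-40 uM) exposure. Cultures were rat cortical neurons at DIV 13 or 15, recorded on MEAs at 37 C with an adaptive 8x rms threshold.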

[13] = CCTE_Shafer_MEA_acute_network_burst_percentage: CCTE's Neural Acute Assay for Percentage of Network Bursts, Shafer Lab (AID 2284022);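 also: curves fitted for loss so actives lower network burst percentage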
Summary of the method: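 Network burst percentage (spikes in network bursts divided by total spikes) recorded at 37 C over 40 min baseline and 40 min after compound, 0.03-40 uM, in rat cortical cultures at DIV 13 or 15. Analysed as percent change from baseline versus DMSO.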

[14] = CCTE_Shafer_MEA_acute_cross_correlation_area: CCTE's Neural Acute Assay for Area of Cross Correlation, Shafer Lab (AID 2284024);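 also: rat primary cortical neuron networks on 48-well MEA at DIV 13 or 15 with 40 min exposure; area under pooled inter-electrode spike cross-correlation near zero lag as percent change from own baseline; curves fitted for loss of cross-correlation area so actives lower synchrony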
Summary of the method: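 Percent change in well-wide cross-correlation area (window around zero lag) between 40 min baseline and 40 min post-compound recordings, 37 C; rat cortical cultures on MEA at DIV 13 or 15, dosed 0.03-40 uM, wells needing >/= 10 active electrodes.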

[15] = CCTE_Shafer_MEA_acute_cross_correlation_HWHM: CCTE's Neural Acute Assay for Cross Correlation at Half Width at Half Maximum, Shafer Lab (AID 2284026);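 also: percent change per well from pre-dose baseline in spike cross-correlogram half width; hits are a decrease in cross-correlogram half width relative to DMSO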
Summary of the method: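 Per-well percent change in cross-correlogram half width at half maximum, derived from 40-min recordings before and after compound (0.03-40 uM) at 37 C. Cultures were rat cortical neurons, DIV 13 or 15, with adaptive spike detection at 8x rms.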

[16] = CCTE_Shafer_MEA_acute_synchrony_index: CCTE's Neural Acute Assay for Synchrony, Shafer Lab (AID 2284027);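 also: network synchrony index of spontaneous spiking in primary rat cortical neurons on MEAs; fitted for loss of signal so actives lower synchrony relative to DMSO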
Summary of the method: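 Acute exposure of rat primary cortical neurons (DIV 13 or 15) at 0.03-40 uM. Synchrony index, 40 min before vs after, as % change relative to DMSO control.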

Measured: AC50

CCCCOCCO
inactive: [1] | [2] | [3]

CC(C)CCCCCCOC(=O)CCCCC(=O)OCCCCCCC(C)C
inactive: all assays above

CCCCCCCCCCCCc1ccccc1S(=O)(=O)O
active: [16] 33.1 µM
not listed: [1] | [3]
inactive: all other assays above

CCCCCCCCCCCCCCCS(=O)(=O)Oc1ccccc1
not listed: [1] | [2] | [3]
inactive: all other assays above

C=C(C)C(=O)OCCC(F)(F)C(F)(F)C(F)(F)C(F)(F)C(F)(F)C(F)(F)F
inactive: [1] | [2] | [3]

CCC(=C(c1ccc(O)cc1)c1ccc(OCCN(C)C)cc1)c1ccccc1
active: [2] 35.7 µM | [6] 21 µM | [8] 20.6 µM | [11] 23.8 µM | [16] 20.9 µM
inactive: all other assays above

NC(=O)N(O)[C@@H]1C=C[C@H](Oc2cccc(Oc3ccc(F)cc3)c2)C1
active: [6] 10 µM | [7] 2.69 µM | [8] 12.9 µM | [11] 10 µM | [15] 10 µM | [16] 10 µM
inactive: all other assays above

CN1CCN(c2ccccc2/C=C2\SCCN(c3ccc(Cl)c(Cl)c3)C2=O)CC1
active: [4] 10.5 µM | [3] 77.1 µM | [8] 0.128 µM | [10] 0.207 µM | [15] 3.97 µM | [16] 34 µM
not listed: [1]
inactive: all other assays above

CC(C)(C)c1cccc(C(C)(C)C)c1O
inactive: [1] | [2] | [3]

CC[C@H](c1ccc(O)cc1)[C@@H](CC)c1ccc(O)cc1
not listed: [1] | [3]
inactive: all other assays above

CCCOc1sc(C(=O)N2CCC(c3cc(CN)ccc3F)CC2)c(C)c1Br
not listed: [1] | [2] | [3]
inactive: all other assays above

CCC(C)(C)C1CCC(O)CC1 (stereo not given)
inactive: [1] | [2] | [3]

Cc1cc(CCN2CCN(c3nsc4ccccc34)CC2)cc2c1NC(=O)CC2(C)C
inactive: [5] | [9] | [10] | [13] | [14]
active: [4] 8.94 µM | [1] 77.3 µM | [2] 63.6 µM | [3] 92.2 µM | [6] 20 µM | [7] 5.98 µM | [8] 32.1 µM | [11] 7.3 µM | [12] 32.4 µM | [15] 20 µM | [16] 33.4 µM

CC(C)(C)c1cc(C(C)(C)C)c(O)c(C(C)(C)C)c1
active: [16] 0.167 µM
not listed: [1] | [2] | [3]
inactive: all other assays above

CC#C[C@]1(O)CC[C@H]2[C@@H]3CCC4=CC(=O)CCC4=C3[C@@H](c3ccc(N(C)C)cc3)C[C@@]21C
inactive: [1] | [2] | [3] | [5] | [6] | [7] | [10] | [11] | [12] | [13] | [14]
active: [4] 1.74 µM and 2.84 µM | [5] 1.66 µM | [6] 32.9 µM | [7] 4.16 µM | [8] 16.3 µM and 5.2 µM | [9] 4.22 µM and 6.02 µM | [11] 9.84 µM | [12] 7.54 µM | [13] 16.2 µM | [15] 20 µM and 5.43 µM | [16] 16.2 µM and 7.18 µM
